Results: PubChem BioAssay (NCI)
The panel holds about 83,000 compounds, 20% with a hit somewhere; the sample as a whole holds those more often.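 Assay: single dose, 48 h. Readout: percent growth (0 = no net growth; negative = cell death). Active: <10.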 Calls of active or inactive are those of the source.

Legend:
Assay in all cases: NCI-60 one-dose screen, 48 h (100 = growth as untreated, 0 = no growth, -100 = all killed)
Conditions in all cases: 10 µM unless noted
HCT-15 colon = test system: HCT-15 colon
HT29 colon = test system: HT29 colon
SNB-75 CNS = test system: SNB-75 CNS
SNB-19 CNS = test system: SNB-19 CNS
U251 CNS = test system: U251 CNS
PC-3 prostate = test system: PC-3 prostate
SK-MEL-5 melanoma = test system: SK-MEL-5 melanoma
UACC-62 melanoma = test system: UACC-62 melanoma
LOX IMVI melanoma = test system: LOX IMVI melanoma
SK-MEL-28 melanoma = test system: SK-MEL-28 melanoma

Measured: growth

CC(C)OC(=O)Nn1cnc2ccccc21
inactive: HCT-15 colon 120% | HT29 colon 111% | SNB-75 CNS 128% | SNB-19 CNS 111% | U251 CNS 106% | PC-3 prostate 101% | SK-MEL-5 melanoma 108% | UACC-62 melanoma 107% | LOX IMVI melanoma 114% | SK-MEL-28 melanoma 128%

CC(=O)c1cc(Nc2cc(C)nc(N)n2)cc(C(C)=O)c1
inactive: HCT-15 colon 111% | HT29 colon 111% | SNB-75 CNS 90.3% | SNB-19 CNS 102% | U251 CNS 101% | PC-3 prostate 107% | SK-MEL-5 melanoma 100% | LOX IMVI melanoma 99.8%

COc1ccc(CN2C(=O)/C(=C\C(=O)c3ccc(OCCN4CCCC4)cc3)c3ccccc32)cc1
inactive: HCT-15 colon 37.3% | SNB-75 CNS 73.2% | SNB-19 CNS 97.1% | U251 CNS 87.3% | PC-3 prostate 84% | SK-MEL-5 melanoma 92.7% | UACC-62 melanoma 88.7% | LOX IMVI melanoma 31.7% | SK-MEL-28 melanoma 103%
active: HT29 colon 9.12%

CCCCCCCCCCC(C[N+](C)(C)C/C=C/c1ccccc1)C(O)c1ccccc1 (centres undefined)
active: HT29 colon -79.8% | SNB-75 CNS 5.59% | U251 CNS -93.9% | PC-3 prostate -29.9%
inactive: HCT-15 colon 79.1% | SNB-19 CNS 35.8% | SK-MEL-5 melanoma 30.6% | UACC-62 melanoma 17.4% | SK-MEL-28 melanoma 21.2%

COc1ccc2cnc(N)c(C#Cc3cc(C(=O)Nc4ccc(CN5CCN(C)CC5)c(C(F)(F)F)c4)cnc3C)c2c1
active: SNB-75 CNS -1.84% | SK-MEL-28 melanoma -72.5%
inactive: HCT-15 colon 43.5% | HT29 colon 13.2% | SNB-19 CNS 80.5% | U251 CNS 17.2% | PC-3 prostate 16% | SK-MEL-5 melanoma 34.6% | UACC-62 melanoma 26.3% | LOX IMVI melanoma 12%

COc1cc2oc(-c3ccc(NC(=O)c4ccccc4)cc3)cc(=O)c2c(OC)c1OC
inactive: HCT-15 colon 79.2% | HT29 colon 84.3% | SNB-75 CNS 81% | SNB-19 CNS 75% | U251 CNS 90.5% | PC-3 prostate 71.7% | SK-MEL-5 melanoma 85.7% | UACC-62 melanoma 85.4% | LOX IMVI melanoma 92.5% | SK-MEL-28 melanoma 93.3%

COc1ccc2c(c1)/C(=C/c1c(-c3cc(OC)c(OC)c(OC)c3)nc3sccn13)C(=O)N2
inactive: HCT-15 colon 99.5% | HT29 colon 108% | SNB-75 CNS 78.3% | SNB-19 CNS 97.1% | U251 CNS 96.3% | PC-3 prostate 85% | SK-MEL-5 melanoma 81.8% | UACC-62 melanoma 92.5% | LOX IMVI melanoma 98.3% | SK-MEL-28 melanoma 98.8%

CCCCCCCCCC[N+](C)(C)N
inactive: HCT-15 colon 101% | HT29 colon 85.4% | SNB-75 CNS 78.9% | SNB-19 CNS 87.2% | U251 CNS 91.8% | PC-3 prostate 62.4% | SK-MEL-5 melanoma 96.7% | UACC-62 melanoma 106% | SK-MEL-28 melanoma 110%

Nc1ccc(S(=O)(=O)c2ccc(NO)cc2)cc1
inactive: HCT-15 colon 116% | HT29 colon 101% | SNB-75 CNS 87.8% | SNB-19 CNS 97.1% | U251 CNS 101% | PC-3 prostate 96.8% | SK-MEL-5 melanoma 102% | UACC-62 melanoma 115% | LOX IMVI melanoma 99.5% | SK-MEL-28 melanoma 105%

Cc1c(Cc2ccccc2)c(=O)oc2c(C)c(OCc3n[nH]c(=S)o3)ccc12
inactive: HCT-15 colon 75.7% | HT29 colon 86.8% | SNB-75 CNS 71.4% | SNB-19 CNS 85.8% | U251 CNS 64.4% | PC-3 prostate 11.2% | SK-MEL-5 melanoma 83.8% | UACC-62 melanoma 90.4% | LOX IMVI melanoma 64.5% | SK-MEL-28 melanoma 110%

Oc1ccc(N=Nc2ccc(N=Nc3ccccc3)cc2)cc1
inactive: HCT-15 colon 40.7% | HT29 colon 53.4% | SNB-75 CNS 87.1% | SNB-19 CNS 58.4% | U251 CNS 51.6% | PC-3 prostate 43.1% | SK-MEL-5 melanoma 39.1% | SK-MEL-28 melanoma 54.4%
active: UACC-62 melanoma 1.15% | LOX IMVI melanoma 6.08%

Cc1ccc([C@@H]2C[C@H](O)Cc3ccccc3N2)s1
inactive: HCT-15 colon 94.1% | HT29 colon 117% | SNB-75 CNS 98.4% | SNB-19 CNS 120% | U251 CNS 99.6% | PC-3 prostate 92% | SK-MEL-5 melanoma 105% | UACC-62 melanoma 117% | LOX IMVI melanoma 101% | SK-MEL-28 melanoma 116%

CCCCCCC(C)N(CC(C)(C)O)C(=O)c1ccc([N+](=O)[O-])cc1 (centres undefined)
inactive: HCT-15 colon 104% | HT29 colon 91.6% | SNB-75 CNS 97.3% | SNB-19 CNS 95.4% | U251 CNS 97.4% | PC-3 prostate 87.2% | SK-MEL-5 melanoma 95% | UACC-62 melanoma 91.4% | LOX IMVI melanoma 104% | SK-MEL-28 melanoma 111%

O=C(O)CS(=O)c1ccc(Cl)cc1 (centres undefined)
inactive: HCT-15 colon 95.9% | HT29 colon 105% | SNB-75 CNS 103% | SNB-19 CNS 104% | U251 CNS 99.7% | PC-3 prostate 110% | SK-MEL-5 melanoma 102% | UACC-62 melanoma 111% | LOX IMVI melanoma 91% | SK-MEL-28 melanoma 105%

CCOc1ccc2nc3ccc(Cl)cc3nc2c1
inactive: HCT-15 colon 97.1% | HT29 colon 90.5% | SNB-75 CNS 108% | SNB-19 CNS 97.7% | U251 CNS 96.4% | PC-3 prostate 99.9% | SK-MEL-5 melanoma 67.1% | UACC-62 melanoma 79.4% | LOX IMVI melanoma 101% | SK-MEL-28 melanoma 113%

CC[C@H](Nc1ncnc2nc[nH]c12)c1nc2cccc(NCc3ccc(C(=O)NO)nc3)c2c(=O)n1-c1ccccc1
inactive: HCT-15 colon 97.1% | HT29 colon 66.6% | SNB-19 CNS 26% | U251 CNS 23.6% | PC-3 prostate 23% | SK-MEL-5 melanoma 80.2% | UACC-62 melanoma 20.5% | LOX IMVI melanoma 23.1% | SK-MEL-28 melanoma 57.6%
active: SNB-75 CNS 5.43%

C[C@]12CC[C@H]3[C@@H](CC[C@H]4C[C@@H](O)CC[C@@]43C)[C@@H]1CC(=O)C2
inactive: HCT-15 colon 100% | HT29 colon 96.9% | SNB-75 CNS 98.2% | SNB-19 CNS 100% | U251 CNS 97.6% | PC-3 prostate 99.7% | SK-MEL-5 melanoma 111% | UACC-62 melanoma 87.6% | LOX IMVI melanoma 102% | SK-MEL-28 melanoma 113%

CCCCCCCCCCCCCCCCNC(=O)Nc1ccc(C)c(NC(=O)NCCCCCCCCCCCCCCCC)c1
inactive: HCT-15 colon 105% | HT29 colon 104% | SNB-75 CNS 97% | SNB-19 CNS 96.9% | U251 CNS 100% | PC-3 prostate 84.5% | SK-MEL-5 melanoma 98.4% | UACC-62 melanoma 95.5% | LOX IMVI melanoma 109% | SK-MEL-28 melanoma 112%

CC(C)CSc1nc(-c2ccc(F)cc2)c(C#N)c(N2CCCCC2)n1
inactive: HCT-15 colon 92.2% | HT29 colon 87.6% | SNB-75 CNS 100% | SNB-19 CNS 104% | U251 CNS 93% | PC-3 prostate 82% | SK-MEL-5 melanoma 94.3% | UACC-62 melanoma 82.1% | LOX IMVI melanoma 92.9% | SK-MEL-28 melanoma 94.3%

Oc1ccccc1/C=N/N=C\c1ccccc1Cl
inactive: HCT-15 colon 95.5% | HT29 colon 97.5% | SNB-75 CNS 86.7% | SNB-19 CNS 91.5% | U251 CNS 93.4% | PC-3 prostate 88.1% | UACC-62 melanoma 92.1% | LOX IMVI melanoma 86.2% | SK-MEL-28 melanoma 105%

CC(=O)OCC1O[C@@H](OC(C)=O)[C@@H](NC(=O)NS(=O)(=O)c2ccccc2)C(OC(C)=O)[C@@H]1OC(C)=O (some centres undefined)
inactive: HCT-15 colon 96.6% | HT29 colon 111% | SNB-75 CNS 91.2% | SNB-19 CNS 98.7% | U251 CNS 106% | PC-3 prostate 102% | SK-MEL-5 melanoma 102% | LOX IMVI melanoma 99.6% | SK-MEL-28 melanoma 108%
